We go through 14 sequences from the OligoGym collection.
Note: reference of the scale not given here.

This assay concerns the target CHRM2. Nature of the assay: pooled miR-30 sensor sort-seq; sequence = guide strand. The settings on record: shRNA.
Take TTTGTGGTCCGCTTGACTGGGT: the sensor-assay potency score (higher = more potent) is -0.403. Sequence TTAATGAGCACCATGACATTGT had a sensor-assay potency score (higher = more potent) of -0.0449.

Sequence TTCTTTATCCTGCTCTTGCTGG showed a sensor-assay potency score (higher = more potent) of -0.363. Take TATAAGGACTTGTAAGAGCCAG: the sensor-assay potency score (higher = more potent) is -0.37.

Take TTCATCTCCATTCTGACCTGAA: the sensor-assay potency score (higher = more potent) turned out to be 0.399. TTAGTCATCTTCACAATCTTGC: the sensor-assay potency score (higher = more potent) was found to be 0.87.

Regarding TACATGAGTCACTTTTTGGGGT, the sensor-assay potency score (higher = more potent) is -0.152. Turning to TTGGCTTCACTATCCTTCCTTG, the sensor-assay potency score (higher = more potent) is -0.217. The sequence TAGAAGGCTGCAATAGCCGTAC displayed a sensor-assay potency score (higher = more potent) of -0.0525. With TTCTTGTCCTTCTTTATCCTGC, the sensor-assay potency score (higher = more potent) is -0.0112. The sequence TTCATAACTGAGGCATTGCTGA showed a sensor-assay potency score (higher = more potent) of -0.852.

In turn, TTTGTGACACAGAAGTACCTGT showed a sensor-assay potency score (higher = more potent) of 0.495. In the case of TTTCATCTCCATTCTGACCTGA it was 0.602; in that of TTAGAGTTCTCATCTTTGGAAT, -1.06.
